Assay outcomes from PubChem BioAssay.
Hits are enriched below; roughly 27% of the tested compounds scored in any of these assays.
CYP2C19 activ = human CYP2C19 activators, primary screen, biochemical, luminescence. AID 1025, 2008. recombinant CYP2C19, luciferin-H EGE luminescence; stronger effect = higher value; 0 = fully inhibited enzyme, 1 = untreated enzyme. Cytochrome P450 2C19 (Homo sapiens), P33261. activation factor at 5 µM. 96,000 tested, under 10 active;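 active = activation factor of at least 2 at 5 µM in the primary screen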;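 also: 0 = wells with 2.5 mM tranylcypromine and 1 = vehicle-only wells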
CYP2C9 inhib = blockers of cytochrome P450 2C9 activity – biochemical, luminescence, ADME assay, primary screen; P11712; CYP2C9 Supersomes, luciferin-H conversion; inhibition, % at 5 µM; hit rate 20% among 96,000;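 active = blocking of liver enzyme CYP2C9 beyond about 50% at 5 µM, limit read from the data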
CYP2C9 act = human CYP2C9 activators, primary screen, biochemical, luminescence. Cytochrome P450 2C9 (Homo sapiens), P11712. recombinant CYP2C9, luciferin-H conversion; stronger effect = higher value; factor 1 = untreated enzyme, 0 = blocked. activation factor at 5 µM. hit rate 1.4% among 96,000. AID 1024, 2008;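 active = activation factor of 2 or more for CYP2C9 at a 5 µM dose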;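 also: 0 = sulfaphenazole-blocked wells and 1 = vehicle-only wells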
CYP2C19 inh = blockers of cytochrome P450 2C19 activity – biochemical, luminescence, ADME assay, primary screen. hit rate 21% among 96,000. CYP2C19 Supersomes, luciferin-H EGE luminescence, 30 min. P33261. inhibition, % at 5 µM;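 active = CYP2C19 inhibition above a set limit at 5 µM in the primary screen, cut at about 50% in these data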;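 also: plate controls were negative control wells for no effect and 2.5 mM tranylcypromine positive control for full effect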
Cav3 T inh = Cav3.2 calcium influx blockers – cell-based, Fluo-4 calcium fluorescence, FDSS, MLSMR library, primary screen; Voltage-dependent T-type calcium channel subunit alpha-1H (Homo sapiens), O95180; Cav3.2-expressing cells; stronger effect = lower value; B-score at 10 µM; hit rate 4% among 100,000; AID 449739, 2010;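 active = single-dose well whose peak fluorescence ratio is a statistical outlier from its plate by either plate-standardised score or position-corrected B-score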
Active calls of the source: *; . = not tested or not shown.

SMILES	CYP2C19 activ	CYP2C9 inhib	CYP2C9 act	CYP2C19 inh	Cav3 T inh
COc1ccccc1NC(=O)CSc1nc2ccccc2cc1Cc1ccccc1	0	55*	0.4	99*	-2.6
Cn1c(Cn2c(=O)sc3ccccc32)nnc1SCC(=O)Nc1cccc(F)c1	.	.	.	.	0.45
O=C1Nc2ccc(S(=O)(=O)NCc3ccco3)c3cccc1c23	.	.	.	.	0.015
CCCC(=O)N1c2ccccc2C(N(C(C)=O)c2ccccc2)CC1C (stereo unspecified)	0.8	21	0.8	17	.
COc1ccc(NS(=O)(=O)c2ccc(C)c(C(=O)O)c2)cc1	1	9	0.9	-4	0.27
O=C(c1cc2ccccc2oc1=O)N1CCSC1c1ccco1 (stereo unspecified)	0.4	-155	2.5*	56*	1.2
OCCN(CCO)CC(O)COCCC12CC3CC(CC(C3)C1)C2 (stereo unspecified)	0.8	13	0.9	18	0.68
CC1CN(C(=O)N2c3ccccc3Sc3ccccc32)C(C)CC1=O (stereo unspecified)	0.5	34	0.7	48	-4.6*
Cc1cc(S(=O)(=O)Nc2cccc(O)c2)c(C)s1	0.1	30	0.7	92*	-0.95
CCOc1ccc(OCCSc2nnnn2C2CCCCC2)cc1	0.4	88*	0.1	57*	.
CCOc1nc(Nc2ccc(OC)c(Cl)c2)nc(N2CCN(c3ccc(OC)cc3)CC2)n1	0.7	67*	0.3	31	-0.92
O=C(Nc1ccc(-n2nncc2-c2ccco2)cc1)c1cccc(F)c1	0	72*	0.3	96*	.
Nn1c(SCC(=O)N2CCN(S(=O)(=O)c3ccccc3)CC2)nnc1-c1cccs1	1	-1	1	-2	2.3
CCOc1ccc(S(=O)(=O)NCc2ccccn2)cc1	0.3	-40	1.4	74*	0.2
O=C(N/N=C/c1cn(-c2ccccc2)nc1-c1ccccc1)c1ccco1	1	-1	1	-5	0.35
COC(=O)c1cccc(N2C(=O)C3CC=CCC3C2=O)c1 (stereo unspecified)	.	.	.	.	0.67
CC1(C)CC(=O)N(CC(=O)NCc2ccccc2)c2ccccc2S1(=O)=O	0.3	39	0.6	69*	0.97
CC(=O)NCc1cn2c(C)csc2n1	.	.	.	.	0.27
Cc1ccc(CNC(=O)c2ccc(Cn3nc(C)c(Cl)c3C)o2)cc1	0.2	45	0.6	78*	-4.7*
N#CC1=C(N)SC(N)=C(C#N)C1CCc1ccccc1	0.1	92*	0.1	85*	-2.3
Cc1ccc(NC(=O)CSc2nc(NS(=O)(=O)c3ccccc3)cc(=O)[nH]2)cc1	0.8	61*	0.4	23	-0.73
COc1cc2c(cc1NC(=O)C(C)OC(=O)C1CC(=O)N(Cc3ccco3)C1)oc1ccccc12 (stereo unspecified)	0.9	49	0.5	11	-1.3
C=C(C)C1(O)OC(=O)C=C1OC (stereo unspecified)	.	.	.	.	0.79
COCc1cc(C)nc(SCC(=O)c2ccc(O)c(O)c2)c1C#N	0.6	-19	1.2	40	-0.47
O=S(=O)(Nc1cccnc1)c1ccc(Cl)cc1	0.2	85*	0.2	85*	0.21
SMILES	CYP2C19 activ	CYP2C9 inhib	CYP2C9 act	CYP2C19 inh	Cav3 T inh
CC1Cc2ccccc2N1C(=O)COC(=O)c1cccnc1Cl (stereo unspecified)	0.5	4	1	53*	1.2
O=C(c1cccc2ccccc12)n1nnc2ccccc21	.	.	.	.	1.2
CCOC(=O)c1cnc(-n2nc(C)cc2C)nc1NCCc1ccccc1	0.2	92*	0.1	83*	-4.1*
CC(=O)Nc1ccc(S(=O)(=O)N2CCCc3ccccc32)cc1	0.7	36	0.6	34	-0.91
O=C(Nc1nnc(CCN2CCOCC2)s1)C1CCCCC1	1	0	1	-1	0.23
N#Cc1c(N)c(C#N)c(-c2ccc3c(c2)OCO3)c2c1CCCC2	1	-2	1	-2	-0.11
O=C1NC2=C(CCc3ccccc32)C(c2ccc(Br)cc2)N1 (stereo unspecified)	0.3	54*	0.5	65*	.
OCCn1c(-c2ccc3c(c2)OCO3)csc1=Nc1ccccc1	0	87*	0.1	96*	-5.4*
Cc1nc(CNS(=O)(=O)c2ccc3ccccc3c2)cs1	0.5	-101	2*	45	-1.1
CO/N=C(\Cn1ncc(NC2CCCCC2)c(Br)c1=O)c1ccc(Cl)cc1	0.9	54*	0.5	7	0.86
Clc1ncc(CN2CCN(Cc3ccccc3)CC2)s1	0.3	8	0.9	74*	0.85
COc1cc(NC(=S)NN2CCOCC2)cc(OC)c1	.	.	.	.	0.053
COC(C[C@@H]1O[C@H]1[C@H](O)[C@@H](C)OCc1ccccc1)OC	.	.	.	.	-0.026
Cc1ccc(SCc2cn3c(C)csc3n2)cc1	0.1	-187	2.9*	90*	-0.7
COc1cccc(NC(=O)c2ccccc2NS(C)(=O)=O)c1	0.9	65*	0.3	9	0.013
Cc1cccc2nc(=S)n(C(=O)c3ccco3)n12	0.3	76*	0.2	73*	0.74
Cc1ccccc1Nc1nc(N)nc(CN(C)c2ccccc2)n1	0.7	37	0.6	32	-0.97
Cc1cc2cc(CN(Cc3ccco3)C(=O)C3CCCCC3)c(=O)[nH]c2cc1C	1	-3	1	-4	-9.3*
O=C(CS(=O)(=O)Cc1ccccc1)N1CCN(Cc2ccc3c(c2)OCO3)CC1	0.8	23	0.8	22	0.98
CC(CC(C)C(=O)Nc1ccccc1C(C)(C)C)C(=O)O (stereo unspecified)	.	.	.	.	0.017
COC(=O)Cc1ccc(NC(=O)c2ccc(Br)o2)cc1	0.6	36	0.6	40	-0.11
